Screening data from PubChem.
EP2 antag: inhibitors of human EP2 prostaglandin E2 receptor; actives 0.52% (n = 260,000); P43116; C6 glioma cells expressing human EP2, cAMP TR-FRET; cells stimulated with saturating PGE2; inhibition, % at 25 µM;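 active means percent inhibition above 40 after rounding to a whole number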;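 further: rat C6 glioma host cells with rolipram phosphodiesterase inhibitor present; the protocol text gives 20 µM as final concentration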
Target sequence (P43116 whole entry, looked up): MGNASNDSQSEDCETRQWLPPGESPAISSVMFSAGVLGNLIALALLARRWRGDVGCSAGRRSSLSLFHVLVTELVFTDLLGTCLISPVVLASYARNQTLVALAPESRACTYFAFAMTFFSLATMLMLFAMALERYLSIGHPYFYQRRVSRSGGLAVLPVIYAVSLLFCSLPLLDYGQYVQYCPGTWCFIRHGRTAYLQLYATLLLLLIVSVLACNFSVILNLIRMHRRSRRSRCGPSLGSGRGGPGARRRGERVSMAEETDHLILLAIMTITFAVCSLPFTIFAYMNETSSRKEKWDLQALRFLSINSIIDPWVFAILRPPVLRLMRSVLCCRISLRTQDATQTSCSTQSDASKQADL
NR1D1 modulator: Rev-erb alpha (human) modulation. P20393. Rev-erbα–FITC-DNA binding, fluorescence polarization, 90 min. activity, % at 10 µM. actives 0.79% (n = 370,000). AID 1259318;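 active means activity above about 14%, limit read from the data; passing the limit was not always enough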;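 further: 0% = DMSO wells with 35 nM protein and 100% = DMSO wells with 750 nM protein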
SKN-1 block: blocks SKN-1 activity in C. elegans; C. elegans VP596 Pgst-4::GFP/RFP ratio, acrylamide-induced, 24 h; inhibition, % at 21.8 µM; actives 0.49% (n = 360,000);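 active means interference check ratio from 0.5 to 1.5 plus GFP to RFP signal ratio inhibition reaching or exceeding a fixed threshold, cut at about 30% in these data, passing the limit was not always enough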
RAM network inh: yeast RAM network inhibition; S. cerevisiae dse1pr::URA3 reporter, 5-FOA growth OD615, 2 d; analog-sensitive cbk1-as2 kinase mutant strain; inhibition, % at 50 µM; actives 1.8% (n = 190,000); AID 868;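 active means inhibition above a set limit, 3 SD over mean compound inhibition, cut at about 8.4% in these data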;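 further: 0% = DMSO-only wells with no growth and 100% = 10 µM 1-NA-PP1 full growth; inhibition rescues growth on 5-FOA so higher OD means more RAM inhibition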
PG9 Ab binder: binds the HIV-1 gp120 antibody PG9. TR-FRET gp120-PG9 antibody binding. inhibition, % at 6.7 µM. actives 0.43% (n = 360,000). AID 624416; in the data active means inhibition above about 8.5%
EP2 mod: modulators of human EP2 prostaglandin E2 receptor; EP2-expressing cells, cAMP HTRF FRET, PGE2 co-stimulation; induction, % at 25 µM; actives 0.83% (n = 260,000); AID 940;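 active means compounds whose cAMP rise, as percent of the full-agonist control response, exceeds 60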;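 further: rat C6 glioma line stably carrying human EP2 under a CMV promoter; the protocol text gives 20 µM as final concentration; 100% = response of wells given 1 µM PGE2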
Numbers without * were called inactive; . = no result shown. Rows were chosen to be rich in hits. Some 2.9% of all compounds tested hit in one or more screens of this group.

SMILES	EP2 antag	NR1D1 modulator	SKN-1 block	RAM network inh	PG9 Ab binder	EP2 mod
Cc1c(-c2cccc(Cl)c2)nc2ccccc2c1C(=O)OC/C(O)=C(\C#N)c1nc2ccccc2[nH]1	1	0	7	11*	0	12
CNC(=O)c1ccc(-c2sc3nc(N4CCOCC4)c4c(c3c2N)CCCC4)o1	14	-3	8	9.3*	-6	3
Cc1c(Cl)cccc1S(=O)(=O)NC(C)c1nc(-c2ccncc2)n[nH]1 (configuration not stated)	7	.	.	.	.	-28
Cc1ccc2nc(Nc3nc(CSc4nnnn4-c4ccccc4)cc(=O)[nH]3)nc(C)c2c1	5	-17	35*	4	0	9
O=C(CCCOc1ccc(Cl)cc1Cl)Nc1nnc(C2CCCO2)s1 (configuration not stated)	8	.	.	.	.	-13
COc1ccc(C(=O)/C(C#N)=N/Nc2ccccc2[N+](=O)[O-])cc1	5	2	5	2	-1	-29
CC[C@@H](Cn1ncc2ccccc2c1=O)NC(=O)c1cnc(C)cn1	6	.	.	.	.	-4
COc1ccc(OC)c(Nc2nc(NCCC(C)C)nc(N)c2[N+](=O)[O-])c1	8	5	-3	.	-1	63*
Cc1ccc(Nc2nc3ccccc3nc2-n2nc(C)cc2C)cc1	8	4	17	8.7*	0	49
CCC(c1nnnn1C1CCCCC1)N(Cc1cc2ccc(C)c(C)c2[nH]c1=O)CC1CCCO1 (configuration not stated)	9	.	.	.	.	57
CC(C)Oc1ccc(CN2CCC(=O)NC2=S)cc1	12	.	.	.	.	1
Cc1ccc(OCC(=O)Nc2sc3c(c2C#N)CC(C)(C)NC3(C)C)cc1	10	-7	-2	3	1	-72
COc1ccc(C(NC(=O)CCc2ccccc2)c2nccn2C)cc1OC (configuration not stated)	2	.	.	.	.	-51
c1csc(-c2ccc3ccccc3n2)c1	.	1	43*	0	0	-61
CCc1nc(SCc2cccnc2)c2c(=O)n(C)c(=O)n(C)c2n1	6	3	-7	1	-2	24
CCOC(=O)c1sc(/N=C/c2c(O)ccc3ccccc23)cc1C	4	-3	5	9.0*	-3	4
COc1ccc2oc(=O)c(-c3nc(C)cs3)cc2c1	10	2	16	1	13*	-17
Cc1ccc(Cl)c(N/C=C/C(=O)c2ccccc2)c1	.	-2	51*	.	0	.
COC(=O)c1ccc2nc(NC(=O)C(C)C)sc2c1	5	-5	1	4	-1	-20
CCCCc1ccc(/C=C2\C(=O)ON=C2c2ccccc2)s1	5	-2	-7	8.8*	-2	56
COc1ccc(C(=O)OCn2nnc3ccccc3c2=O)cc1[N+](=O)[O-]	5	1	17	2	0	13
O=C(CSc1ccc(-c2nc3ccccc3[nH]2)cn1)Nc1ccc(S(=O)(=O)N2CCCC2)cc1	11	-1	8	5	-1	-11
O=C(Nc1nc2c(Cl)ccc(Cl)c2s1)c1ccco1	70*	-4	-7	1	-1	-17
COc1ccccc1NC(=O)CSc1nc(C2CCCCC2)nc2ccccc12	6	.	.	.	.	79*
CCS(=O)(=O)N1CCC[C@H](Cn2nc(-c3cccs3)ccc2=O)C1	5	.	.	.	.	-8
SMILES	EP2 antag	NR1D1 modulator	SKN-1 block	RAM network inh	PG9 Ab binder	EP2 mod
Cc1ccccc1CN(C)CC(=O)Nc1ccccc1-c1ccccc1	8	6	5	0	0	53
CCn1c(SCC(=O)Nc2ccccc2OC)nnc1-c1ccc(OC)cc1	7	.	.	.	.	4
O=C(Nc1ccccc1Oc1ccccc1)c1cccs1	.	8	42*	.	-2	.
N/C(=N\OC(=O)c1cccs1)c1ccc(Cl)cc1	7	-2	52*	.	0	-18
CC1CCc2c(sc3ncn(C4CCN(C(=O)c5ccn[nH]5)CC4)c(=O)c23)C1 (configuration not stated)	7	.	.	.	.	-7
O=C(/C=C/Nc1ccc(F)cc1F)c1cccs1	6	4	60*	2	0	-4
CC(C)(CO)Cc1cc(C(C)(C)C)c(O)c(C(C)(C)C)c1	13	13	12	.	3	-13
CC(=O)c1ccc(NC(=O)c2ccc(NC(=O)c3ccco3)cc2)cc1	.	.	-14	.	.	.
Cc1sc2nc(SCC(=O)N(CCO)CCO)nc(N)c2c1C	4	1	-1	0	-1	-27
COCCNc1c(-c2ccccc2O)nc2cnccn12	8	.	.	.	.	-46
Fc1ccc(CSc2ncnc3ccccc23)cc1	6	1	62*	0	0	43
COc1cc2c(cc1OC)C(c1ccccc1)N(C(=O)CCl)CC2 (configuration not stated)	10	-5	34*	1	1	-1
CCOc1ccc2[nH]c(=O)c(CN(Cc3cccs3)C(=O)c3ccccc3Cl)cc2c1	11	.	.	.	.	-6
COc1ccc(-c2cc(C(F)(F)F)c3c(n2)sc2c(=O)[nH]c(=O)[nH]c23)cc1OC	9	.	.	.	.	-5
COc1ccc(C(CC(=O)NCc2ccccc2)Sc2n[nH]c(-c3ccccc3)n2)cc1 (configuration not stated)	3	0	7	4	-4	12
Cc1cc(C)cc(OCC(=O)NCc2ccccn2)c1	8	.	.	.	.	-48
Cc1nc(SC(C(N)=O)c2ccccc2)c(C#N)c(C)c1C (configuration not stated)	7	-4	6	.	-4	0
COc1ccc2oc(C(=O)OCC(=O)N3CCN(C(C)=O)CC3)c(C)c2c1	.	5	-9	.	3	.
COc1ccc(CCn2c(-c3ccc(C(C)(C)C)cc3)n[nH]c2=S)cc1OC	7	-1	-1	8.7*	2	25
CCOC(=O)CC(=O)CSc1nc2ccc(C)cc2cc1C#N	27	2	10	2	-12	-6
CCC(C)NC(=O)Cn1nc(C)c2ccccc2c1=O (configuration not stated)	8	.	.	.	.	3
O=C1SC(SCc2ccccc2)=N/C1=C\c1ccco1	4	2	14	8.8*	-1	53
CCCNCc1cc(Cl)c(OCC)c(Cl)c1	10	4	42*	1	0	20
O=C(N/N=C\c1cccnc1)c1ccc(Br)s1	.	1	13	.	0	.
Cc1cc(Cl)ccc1Nc1sc(C(=O)c2cc3cc(Cl)ccc3o2)c(N)c1C#N	51*	.	.	.	.	-16
COCCOc1ccc(CN2CCc3onc(-c4ccc(F)c(F)c4)c3C2)cc1	6	.	.	.	.	-17
